A short description of assay [1]: qHTS Assay for Lipid Storage Modulators (AID 1519; calls by dose curve; as to activity change, negative = inhibition: % is scaled to controls: 0 for no effect and ±100 for the full control effect). The settings on record: Drosophila S3 cells, BODIPY lipid droplet/cell ratio, laser cytometry, cells loaded with oleic acid. The gist of the method: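 Cells seeded at 5,000 per well were treated with compounds over a concentration series and loaded with oleic acid (400 uM, as added). Lipid droplet fluorescence (488 nm excitation, 500-530 nm channel) was read by laser-scanning cytometry and normalized to 20 uM Triacsin C.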
Background: In qHTS, concentration-response curves come from the screen itself.

For assay [2], the target named is Alpha-galactosidase A (Homo sapiens) (UniProt P06280). The assay is described as follows: Counterscreen for Glucocerebrosidase Inhibitors: qHTS Assay for Human alpha-Galactosidase at pH 4.5 (AID 992). Also: 0% is about no effect. The settings on record: purified enzyme, fluorogenic substrate; series mostly up to 76.9 µM. The essentials: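 Concentration-response curves (0.7 nM to 77 uM final) were modeled with the Hill equation to give AC50. Reactions: 2 nM enzyme, 80 uM fluorogenic alpha-galactoside, pH 4.5 citric acid buffer, 20 min, room temperature.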
Alpha-galactosidase A (Homo sapiens), sequence (P06280 whole entry, looked up): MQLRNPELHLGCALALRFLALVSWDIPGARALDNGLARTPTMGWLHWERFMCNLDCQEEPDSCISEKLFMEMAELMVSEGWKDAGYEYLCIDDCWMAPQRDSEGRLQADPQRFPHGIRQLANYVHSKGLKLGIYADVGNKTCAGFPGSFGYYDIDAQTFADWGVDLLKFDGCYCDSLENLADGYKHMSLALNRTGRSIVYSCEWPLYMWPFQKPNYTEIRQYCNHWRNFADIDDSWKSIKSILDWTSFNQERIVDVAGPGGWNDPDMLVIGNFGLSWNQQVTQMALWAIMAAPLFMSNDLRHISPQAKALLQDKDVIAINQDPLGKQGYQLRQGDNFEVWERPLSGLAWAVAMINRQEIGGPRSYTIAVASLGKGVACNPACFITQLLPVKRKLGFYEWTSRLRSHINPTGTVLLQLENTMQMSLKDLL
A general note: Counterscreens check selectivity or assay interference.

Assay [3] addresses alpha-glucosidase (Oryza sativa, rice) (UniProt Q653V4). The assay is described as follows: Counterscreen for Glucocerebrosidase Inhibitors: qHTS Assay for Rice alpha-Glucosidase at pH 5.0 (AID 997).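 Also: 0% = full activity with enzyme and -100% = basal without enzyme.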 To be noted: rice alpha-glucosidase enzyme activity; series mostly up to 76.9 µM. The gist of the method: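 Rice alpha-glucosidase (4 nM final) with 400 uM 4-methylumbelliferyl-alpha-D-glucopyranoside in citrate buffer pH 5.0, 20 min at room temperature, stopped at pH 10; fluorescence 365/440 nm, compounds 0.7 nM–77 uM, AC50 from Hill fits.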

The nature of assay [4]: Validation of Assay for Modulators of Lamin A Splicing (AID 1459; active = well fitted curve in the direction sought with a large enough effect in the signal ratio; the % refers to the signal ratio;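 also: cells exposed to compound for two days before reading; 0% is about no effect; ratio rise marks activators and ratio drop marks inhibitors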). To be noted: Lamin A splicing dual RFP/GFP fluorescence reporter; series mostly up to 9.22 µM. The essentials:
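Splicing correction read as GFP (500-530 nm) over DsRed2 (575-640 nm) object intensity after 48 h compound exposure of reporter HeLa S3 clones (600 cells/well, 2% FBS medium); ancitabine and cycloheximide titrations, 0.5% DMSO as vehicle.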

Assay [5] concerns the target DNA repair nuclease/redox regulator APEX1 (Homo sapiens) (UniProt P27695). The assay is described as follows: qHTS Validation Assay for Inhibitors of the Human Apurinic/apyrimidinic Endonuclease 1 (APE1) (AID 1705;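 also: TAMRA fluorescence gain over two minutes as APE1 cuts a quenched THF abasic duplex; % is scaled to controls: 0 for no effect and ±100 for the full control effect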). The settings on record: purified APE1 endonuclease activity, fluorescence, titration; series mostly up to 57.1 µM. The gist of the method:
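Activity read as rising fluorescence (598 nm emission, 525 nm excitation) from incision of a TAMRA/BHQ-2 duplex carrying a THF abasic site (50 nM). Compound and enzyme sat 15 min at RT before substrate start; signal change between first and third 60-s reads.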

A short description of assay [6]: Counterscreen for APE1 Inhibitors: Fluorescent Dye Displacement Validation Assay (AID 1707).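 Also: plate controls were ThO with dsDNA and no compound for no effect and ThO without dsDNA for full effect.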 The settings on record: fluorescent dye displacement from DNA; series mostly up to 57.1 µM. The essentials: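 Assay buffer: Tris-HCl pH7.5 with 50mM NaCl, 2 mM MgCl2, 0.01% Tween-20. Dye 250 nM, duplex 50 nM final. Readout: decrease in ThO endpoint fluorescence, 480 nm excitation, 540 nm emission.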

A short description of assay [7]: qHTS for differential inhibitors of proliferation of Plasmodium falciparum line GB4 (AID 1816).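 Also: parasite growth measured after 72 h incubation.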 Also: potency is read from the fitted curve at half-maximal effect.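 As to activity change, negative = inhibition: 0% = vehicle DMSO and -100% = reference inhibitor.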 To be noted: Potency: Plasmodium falciparum GB4 proliferation inhibition; series mostly up to 28.7 µM.
Assay [8] can be described thus: qHTS for differential inhibitors of proliferation of Plasmodium falciparum line 3D7 (AID 1876). Also: potency is read from the fitted curve at half-maximal effect. To be noted: P. falciparum 3D7 proliferation inhibition; series mostly up to 28.7 µM.
The nature of assay [9]: qHTS for differential inhibitors of proliferation of Plasmodium falciparum line D10 (AID 1877).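 Also: parasites grown with compound for 72 h before DNA staining.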 Also: potency is read from the fitted curve at half-maximal effect.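 As to activity change, negative = inhibition: plate controls were vehicle wells for no effect and reference inhibitor wells for full effect.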 The settings on record: series mostly up to 28.7 µM.
Assay [10] concerns the target Ferritin light chain (Equus caballus) (UniProt P02791). Kind of assay: qHTS Validation Assay for Identification of Novel General Anesthetics (AID 2323). Also: % is scaled to controls: 0 for no effect and ±100 for the full control effect. The settings on record: horse apoferritin, anesthetic-site fluorescent probe displacement; series mostly up to 76.9 µM. The gist of the method:
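Competitive displacement of the profluorescent anesthetic 1-AMA (50% saturated, PBS) from 10 uM apoferritin, 10 min, room temperature. Activity is normalized 380/535 nm fluorescence; concentration-response fitted with a four-parameter Hill equation.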

In assay [11] the target is ATP-dependent DNA helicase Q1 (Homo sapiens) (UniProt P46063). Kind of assay: qHTS Validation Assay for Inhibitors of RecQ-Like Dna Helicase 1 (RECQ1) (AID 2353).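 Also: plate controls were DMSO vehicle for no effect and enzyme-free control for full effect.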 The settings on record: recombinant RECQ1 helicase DNA unwinding assay; series mostly up to 25.6 µM. The essentials:
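50 nM RECQ1T1 preincubated 15 min with compound in Tris pH 8.0 buffer with MgCl2, DTT, Tween-20 and 2.5 ug/ml poly(dI-dC); started with 200 nM TAMRA/BHQ-2 forked duplex and 2 mM ATP. Unwinding read as fluorescence (525/598 nm), two reads 2 h apart.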

A short description of assay [12]: qHTS for differential inhibitors of proliferation of Plasmodium falciparum line 7G8 (AID 1815).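 Also: parasite growth measured after three days of incubation.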 Also: potency is read from the fitted curve at half-maximal effect.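 As to activity change, negative = inhibition: plate controls were vehicle wells for no effect and reference inhibitor wells for full effect.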 The settings on record: Plasmodium falciparum 7G8 proliferation inhibition; series mostly up to 28.7 µM.
Assay [13] is described as follows: qHTS for differential inhibitors of proliferation of Plasmodium falciparum line HB3 (AID 1886).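 Also: parasites grown with compound for 72 h before SYBR Green readout.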 Also: potency is read from the fitted curve at half-maximal effect.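 As to activity change, negative = inhibition: plate controls were vehicle for no effect and reference inhibitor for full effect.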 The settings on record: Potency: Plasmodium falciparum HB3 proliferation inhibition; series mostly up to 28.7 µM.
A short description of assay [14]: qHTS Assay for Modulators of Human Peripheral Myelin Protein 22 (PMP22) Expression/Activity (AID 1967; active = well fitted curve in the direction sought with a large enough effect in the signal ratio; the % refers to the signal ratio;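 also: 0% = untreated cells and 100% end not stated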). The settings on record: Cell-based PMP22 reporter, dual-color luciferase ratio, 0% = compound-free control cells, mouse Pmp22 promoter in mouse Schwann cells; series mostly up to 115 µM. The essentials: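 Readout is the corrected green/red luminescence ratio after 24 h compound exposure, normalised to untreated cells (0%). Engineered MSC80 mouse Schwann cells express green luciferase from the mouse Pmp22 promoter and red luciferase from EF-alpha as internal control.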

A short description of assay [15]: qHTS for differential inhibitors of proliferation of Plasmodium falciparum line W2 (AID 1883).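 Also: potency is read from the fitted curve at half-maximal effect; parasites grown with compound for 72 h before lysis and staining.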 The settings on record: Potency: Plasmodium falciparum W2 proliferation inhibition; series mostly up to 28.7 µM.
Assay [16] is described as follows: Cell Viability - LYMP1-002 - Assay at 24 hr (AID 993). Also: % is scaled to controls: 0 for no effect and ±100 for the full control effect. The settings on record: LYMP1-002 lymphoblastoid cells viability; series mostly up to 92.2 µM. The gist of the method: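 Human lymphoblastoid LYMP1-002 cells (2500/well) treated 24 h at 37 °C; viability as intracellular ATP by CellTiter-Glo luminescence. Tetraoctylammonium bromide as positive control; AC50 from Hill-equation fits of qHTS concentration-response.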

Setting [17] is: measured here: cell count channel max response.
The mark [18] stands for this setting: measured here: lipid channel max response.

“And” between values parts separate entries of the source, which are not always exact repeats. Identical values can stand only once. Results filed as inconclusive are left out. The source made the active and inactive calls. Unless noted, calls follow the shape of the dose curve; as a rule, active = well fitted curve in the direction sought with a large enough effect; inconclusive = small, poorly fitted or top-dose-only effect, or another doubt; inactive = no such curve, though single readings can be large; an effect the other way counts as inactive or inconclusive.

DNA repair nuclease/redox regulator APEX1 (Homo sapiens), sequence (P27695 whole entry, looked up): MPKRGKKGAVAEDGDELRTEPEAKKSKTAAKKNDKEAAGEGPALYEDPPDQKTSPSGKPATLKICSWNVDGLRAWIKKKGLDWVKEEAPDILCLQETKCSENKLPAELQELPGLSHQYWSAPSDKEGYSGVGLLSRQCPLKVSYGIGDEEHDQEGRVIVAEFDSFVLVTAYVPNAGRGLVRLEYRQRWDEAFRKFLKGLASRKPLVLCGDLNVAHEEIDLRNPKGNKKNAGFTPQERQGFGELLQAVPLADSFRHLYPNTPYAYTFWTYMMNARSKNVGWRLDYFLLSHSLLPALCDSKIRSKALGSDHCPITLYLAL
Ferritin light chain (Equus caballus), sequence (P02791 2-175 limits assumed): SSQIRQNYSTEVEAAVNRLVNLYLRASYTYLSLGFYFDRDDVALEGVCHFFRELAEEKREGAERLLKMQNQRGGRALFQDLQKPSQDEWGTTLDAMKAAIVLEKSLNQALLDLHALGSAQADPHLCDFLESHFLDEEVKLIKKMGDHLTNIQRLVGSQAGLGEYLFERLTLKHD
ATP-dependent DNA helicase Q1 (Homo sapiens), sequence (P46063 whole entry, looked up): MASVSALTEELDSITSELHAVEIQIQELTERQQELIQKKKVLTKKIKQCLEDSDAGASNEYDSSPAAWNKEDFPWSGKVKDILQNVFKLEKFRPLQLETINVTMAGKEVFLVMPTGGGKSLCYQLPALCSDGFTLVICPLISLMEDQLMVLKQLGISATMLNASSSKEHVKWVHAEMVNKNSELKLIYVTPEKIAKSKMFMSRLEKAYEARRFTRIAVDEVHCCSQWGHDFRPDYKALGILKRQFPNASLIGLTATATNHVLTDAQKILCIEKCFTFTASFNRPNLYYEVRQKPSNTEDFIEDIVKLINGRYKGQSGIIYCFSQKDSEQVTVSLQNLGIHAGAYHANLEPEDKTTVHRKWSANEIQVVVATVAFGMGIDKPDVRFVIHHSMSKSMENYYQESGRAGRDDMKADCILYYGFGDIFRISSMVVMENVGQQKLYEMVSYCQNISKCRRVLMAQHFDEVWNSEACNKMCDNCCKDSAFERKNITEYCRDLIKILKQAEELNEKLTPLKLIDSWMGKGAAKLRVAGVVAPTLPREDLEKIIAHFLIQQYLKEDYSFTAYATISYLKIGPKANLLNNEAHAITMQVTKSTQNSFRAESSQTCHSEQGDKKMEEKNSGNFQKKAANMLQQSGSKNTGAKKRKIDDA

Consider `CCCCCCCCCCCCCCCCCCOCC(O)CO` (stereo not given), for which, in [1] (at 57.5 µM (top of the series)), the activity change, negative = inhibition is 4.1% (inactive). Besides, the max response was determined as 15.6% in assay [1] (setting [17]) and 19.9% in [1] (setting [18]).

For `CC1=C(CC(=O)O)c2cc(F)ccc2/C1=C\c1ccc(S(C)(=O)=O)cc1`, the molecule was called inactive in [2], in assay [3], in assay [4] and in assay [10]. The Potency result in assay [5], in assay [6], in assay [7], in [8], in assay [9] and in [11] was “inactive” in each case.

For `CC(C)(C)c1onc(OCP(=O)(O)O)c1CC(N)C(=O)O` (stereo not given), the molecule was called inactive in assay [4], in [14] and in [10]. Besides, the activity change, negative = inhibition in [1] (at 57.5 µM (top of the series)) is -0.922% (inactive). Further, the max response is -37.6% in assay [1] (setting [17]) and -40.1% in [1] (setting [18]). Moreover, the Potency entry in [5], in assay [6], in assay [12], in [7], in assay [8] and in assay [9] was “inactive” each time. Also, the Potency entry in [13] and in assay [11] was “inactive” each time.

For the molecule `CC(CN1c2ccccc2Sc2ccccc21)N(C)C` (stereo not given), the outcome in assay [4] and in assay [10] was inactive. Also, the activity change, negative = inhibition in assay [1] (at 57.5 µM (top of the series)) was 7.97% (inactive) and 1.76% (inactive). The max response in assay [1] (setting [17]) was 24.2% and 6.53%; in assay [1] (setting [18]) it was 44.6% and 8.19%. For the same molecule, the Potency result in assay [5], in [6] and in assay [11] was “inactive” in each case. The Potency was 7.08 µM (active) in [12]; 6.31 µM (active) in assay [7]; 14.1 µM (active) in assay [8]; 14.1 µM (active) in [9]; 2.24 µM (active) in assay [15]; 11.2 µM (active) in [13].

For the molecule `CN1CCOC(c2ccccc2)c2ccccc2C1` (stereo not given), the activity change, negative = inhibition in assay [1] (at 57.5 µM (top of the series)) is 6.92% (inactive). Further, the results for the max response in assay [1] (setting [17]) and in assay [1] (setting [18]) were 13.7% and 26.3%, respectively.

In the case of `CCCCOc1cc(C(=O)OCCN(CC)CC)ccc1N`, the activity change, negative = inhibition in assay [1] (at 25.7 µM (top of the series)) is -1.04% (inactive). Besides, the values for the max response in assay [1] (setting [17]) and in assay [1] (setting [18]) were -13.7% and -14%, respectively.

Take `O=C1NS(=O)(=O)c2ccccc21`: the activity change, negative = inhibition in assay [1] (at 57.5 µM (top of the series)) was 6.8% (inactive). Also, the max response was found to be 18.3% in [1] (setting [17]) and 29.2% in assay [1] (setting [18]).

Turning to `CC(COc1ccccc1)NC(C)C(O)c1ccc(O)cc1` (stereo not given), in assay [1] (at 57.5 µM (top of the series)), the activity change, negative = inhibition was 4.19% (inactive). Also, the results for the max response in assay [1] (setting [17]) and in assay [1] (setting [18]) were 1.34% and 8.74%, respectively.

Take `CC1(C)OC(=O)NC1=O`: in [1] (at 25.7 µM (top of the series)), the activity change, negative = inhibition was -0.879% (inactive). In addition, the max response was -12% in [1] (setting [17]) and -11.9% in [1] (setting [18]).

For the molecule `CCn1cc(C(=O)O)c(=O)c2cnc(N3CCNCC3)nc21`, the activity change, negative = inhibition in [1] (at 25.7 µM (top of the series)) was -2.05% (inactive); in [1] (at 57.5 µM (top of the series)) it was 0.203% (inactive). For the same molecule, the max response in assay [1] (setting [17]) was 0.27% and 20.9%; in assay [1] (setting [18]), -1.56% and 23.6%.

Take `CN(C)CCC=C1c2ccccc2CCc2ccccc21`: the result in assay [2], in [3] and in assay [10] was inactive. Moreover, the Potency entry in assay [16], in assay [5], in [6] and in assay [11] was “inactive” in each case. The activity change, negative = inhibition in assay [1] (at 25.7 µM (top of the series)) is -5.26% (inactive); in assay [1] (at 57.5 µM (top of the series)), -0.124% (inactive) and 0.255% (inactive). Also, the max response in [1] (setting [17]) was -13.5% and 9.92% and -13.3%; in [1] (setting [18]) it was -18.6% and 12.5% and -14.8%.

Turning to `C#CCN(C)Cc1ccccc1`, the outcome in [2], in assay [3] and in assay [10] was inactive. Further, the activity change, negative = inhibition in assay [1] (at 25.7 µM (top of the series)) was -2.03% (inactive). Moreover, the values for the max response in assay [1] (setting [17]) and in assay [1] (setting [18]) were -10.9% and -13.8%, respectively. For the same molecule, the Potency result in assay [5], in [6], in assay [12], in assay [7], in assay [8] and in assay [9] was “inactive” throughout. For the same molecule, the Potency result in assay [13] and in [11] was “inactive” each time.

The values above are taken from PubChem BioAssay (NCATS).
